From PubChem
This excerpt belongs to a sample that is enriched for hits.
GBA enhancer: enhancers of human beta-glucosidase activity in Gaucher fibroblasts. P04062. L444P Gaucher fibroblasts, 4-MU-glucoside fluorescence, 3 days. activation, % at 10 µM. 0.44% of 30,000 active. AID 784; in the data active means activation above about 65%;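 further: 0% = vehicle wells and 100% = positive control wells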
Target sequence (P04062 whole entry L483P): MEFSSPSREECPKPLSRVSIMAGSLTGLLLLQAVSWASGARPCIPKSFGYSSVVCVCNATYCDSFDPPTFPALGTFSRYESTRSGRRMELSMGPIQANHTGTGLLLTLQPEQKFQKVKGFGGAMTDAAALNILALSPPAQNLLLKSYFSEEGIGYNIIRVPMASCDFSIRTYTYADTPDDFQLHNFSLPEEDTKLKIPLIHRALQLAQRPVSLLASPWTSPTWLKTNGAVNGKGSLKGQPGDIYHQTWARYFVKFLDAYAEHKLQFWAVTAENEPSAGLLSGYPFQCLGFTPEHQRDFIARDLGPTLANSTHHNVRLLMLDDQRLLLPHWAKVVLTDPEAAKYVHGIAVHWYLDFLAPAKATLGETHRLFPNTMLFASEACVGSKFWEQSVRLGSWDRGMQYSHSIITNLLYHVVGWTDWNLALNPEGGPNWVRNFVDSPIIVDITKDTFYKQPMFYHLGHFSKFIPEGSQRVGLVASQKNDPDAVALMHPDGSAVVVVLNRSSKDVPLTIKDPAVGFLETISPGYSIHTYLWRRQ
An asterisk follows results filed as active.

SMILES	GBA enhancer
CCOC(=O)c1oc2c(C)c(O)ccc2c(=O)c1-c1nncn1-c1ccccc1	84.0*
Cc1nn(CC(=O)Nc2ccc(C(=O)N3CCCCC3)cc2)c(=O)c2ccccc12	1.0
COc1cccc(N2CCN(C(=O)CCn3c(=S)[nH]c4cc5c(cc4c3=O)OCO5)CC2)c1	14.3
CC1CCN(C(=O)c2ccccc2NC(=O)c2cccc(S(=O)(=O)N3CCOCC3)c2)CC1	-11.4
Cc1ccc(C)c(N2CCN(C(=O)CN(C)S(=O)(=O)c3ccc4c(c3)CCC(=O)N4)CC2)c1	-8.7
COc1cc(OC)nc(NC(=O)CSc2nc3ccccc3[nH]2)n1	3.6
CCOC(=O)COc1ccc(-c2nnc(-c3ccccc3)o2)cc1	78.1*
CC(=O)Nc1cccc(OCC(O)Cn2cnc3ccccc32)c1 (stereo unspecified)	-12.4
CCOc1ccc(Cc2nc(-c3nonc3N)no2)cc1OCC	11.9
COC(=O)c1cc2c([nH]c3ccccc32)c(C)n1	0.8
Cc1ccc(NC(=O)CN(C)S(=O)(=O)c2cccc3nsnc23)cc1Cl	-38.6
COc1ccccc1C(=O)Nn1cnc2ccccc2c1=O	-6.7
COc1ccc(Cl)cc1C(=O)Nn1cnc2ccccc2c1=O	-14.8
O=C(CCCNS(=O)(=O)c1cccc2nsnc12)NCCc1ccccc1	2.6
Cc1cc(NC(=O)CSc2nc3ccccc3[nH]2)no1	99.9*
CCOC(=O)SC1=N/C(=C\c2ccc(N(C)C)cc2)C(=O)S1	10.2
C=CCSC1=N/C(=C\c2ccsc2)C(=O)S1	401.6*
CN(CC(=O)NCCN1CCN(Cc2ccccc2)CC1)S(=O)(=O)c1cccc2nsnc12	16.7
Cc1ccc(OCC(=O)Nc2cccc(-c3nnc(-c4ccccc4)o3)c2)cc1	9.2
Cc1cc(C)nc(Sc2ccc3nnc(C(F)(F)C(F)(F)C(F)(F)F)n3n2)n1	-22.6
O=C(CCCn1c(=S)[nH]c2cc3c(cc2c1=O)OCO3)N1CCN(c2ccc(F)cc2)CC1	-21.0
CC1(C)CC(CCNC(=O)c2ccco2)CC(C)(C)N1	-9.6
Cc1cc(NC(=O)CSc2nc(-c3ccccc3)c(C#N)c(=O)[nH]2)no1	6.4
O=C(CCN1C(=O)c2ccccc2C1=O)N1CCN(c2ccccn2)CC1	-38.6
O=C(CCCn1c(=S)[nH]c2cc3c(cc2c1=O)OCO3)N1CCN(c2ncccn2)CC1	79.3*
SMILES	GBA enhancer
O=C1c2ccccc2-c2nc3ncnn3c(-c3ccccc3)c21	-1.6
O=C(OCCN1CCCCC1)c1cc2ccccc2o1	71.5*
O=C(c1cc2ccccc2oc1=O)N(Cc1cccs1)C1CCS(=O)(=O)C1 (stereo unspecified)	7.4
O=C(NCc1ccco1)C1CCN(S(=O)(=O)c2ccc(-n3cnnn3)cc2)CC1	-14.8
CCOC(=O)c1nnc(-c2ccccc2)o1	-17.3
CN(CC(=O)Nc1ccc(F)c(F)c1)S(=O)(=O)c1cccc2nsnc12	120.9*
COc1ccc(CNC(=O)CCn2c(=O)oc3ccccc32)cc1	-0.9
COc1ccc(C2C3=C(CCCC3=O)Nc3nc4ccccc4n32)cc1OC (stereo unspecified)	-19.8
Cc1cc(C)nc(Sc2nc(C)nc3c2oc2ccccc23)n1	136.1*
N#CN(CC(N)=O)c1nc(N2CCCCC2)nc(N2CCCCC2)n1	-1.2
O=C1C2C3C=CC(C3=C3CCCCC3)C2C(=O)N1Cc1ccccc1 (stereo unspecified)	-11.5
COC(=O)c1cn(NC(=O)c2ccncc2)c(=O)c2ccccc12	74.5*
O=C(Oc1ccccc1)c1cc2ccccc2o1	-2.8
CC1(C)O[C@@H]2C[C@H]3[C@@H]4C[C@H](F)C5=CC(=O)C=C[C@]5(C)[C@@]4(F)[C@@H](O)C[C@]3(C)[C@]2(C(=O)CO)O1	-22.6
c1ccc(NC2=Nc3ccccc3CS2)cc1	-7.5
Cc1nc(SCC(=O)Nc2ccccc2)c2oc3ccccc3c2n1	-59.5
c1ccc2c(c1)ncn2CCn1cnc2ccccc21	-21.1
O=C(CSc1nc2ccccc2n1CC(=O)N1CCCC1)N1CCN(C(=O)c2ccco2)CC1	-9.0
CCOC(=O)c1nn(-c2ccccc2)c(=O)c(C#N)c1C	3.4
CC(C)C(OC(=O)c1ccco1)C(=O)NCc1cccs1 (stereo unspecified)	19.9
Cc1cc(C)nc(N2CCN(c3nc(C)nc4c3oc3ccccc34)CC2)n1	-7.8
O=C(CN1CCOCC1)Nc1ncc(Br)cc1Br	-6.0
O=C(CCNS(=O)(=O)c1cccc2nsnc12)NC1CCN(Cc2ccccc2)CC1	85.7*
O=C(CSc1nnc(-c2cccs2)o1)NCC1CN(Cc2ccccc2)CCO1 (stereo unspecified)	-21.6
O=C(Nc1ccccc1N1CCCC1)c1cc2ccccc2o1	-30.1
SMILES	GBA enhancer
N/C(=N/O)c1nc(N2CCCCC2)nc(N2CCCCC2)n1	88.9*
CCN1C2=NCCCN2c2cc(C)c(C)cc21	-11.7
C1CCN(c2nc(N3CCCCC3)nc(N3CCNCC3)n2)CC1	-64.8
Cc1ccc(NC(=O)CN(C)S(=O)(=O)c2cccc3nsnc23)cc1C	-47.1
OC(COCC1CC=CCC1)Cn1cnc2ccccc21 (stereo unspecified)	151.3*
CC1(C)NC(=O)N(CC(O)CNC23CC4CC(CC(C4)C2)C3)C1=O (stereo unspecified)	0.5
